Cruzain noTriton: cruzain (T. cruzi) inhibition without detergent | purified cruzain, Z-FR-AMC fluorescence, no detergent | hit rate 2.3% among 200,000 | Potency, µM, without a hit: max response, negative = inhibition, hits mostly inhibitors | AID 1476 | P25779;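 note: plate controls were enzyme without inhibitor for no effect and buffer without enzyme for full effect; nearly all actives have a fitted effect of over 40% in size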
Target sequence (P25779 123-467 limits assumed): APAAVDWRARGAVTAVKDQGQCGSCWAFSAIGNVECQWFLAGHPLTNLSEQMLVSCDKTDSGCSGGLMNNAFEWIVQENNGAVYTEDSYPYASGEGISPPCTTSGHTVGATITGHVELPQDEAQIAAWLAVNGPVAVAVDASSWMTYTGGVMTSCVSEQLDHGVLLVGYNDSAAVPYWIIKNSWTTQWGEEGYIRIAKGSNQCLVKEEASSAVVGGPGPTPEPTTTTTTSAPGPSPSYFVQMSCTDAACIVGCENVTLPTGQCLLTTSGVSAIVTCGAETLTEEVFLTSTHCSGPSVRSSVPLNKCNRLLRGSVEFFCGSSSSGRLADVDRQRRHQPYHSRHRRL
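Detergent-free condition (0.00005% Triton X-100) in acetate buffer pH 5.5 with DTT. 1.5 nM enzyme and compound were pre-mixed 15 min, then 2 uM Z-FR-AMC substrate added; reaction progress from fluorescence change between first and third reads (60 s).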
Cruzain inh Det: blocks cruzain activity in presence of Triton detergent; P25779; purified cruzain, Z-FR-AMC fluorescence, 0.01% Triton; Potency, µM, without a hit: max response, negative = inhibition, actives largely listed as inhibitors; hit rate 0.43% among 200,000;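 note: plate controls were neutral wells for no effect and buffer without enzyme for full effect; nearly all actives have a fitted effect of over 40% in size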
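Detergent-containing run (0.01% Triton X-100) in acetate buffer pH 5.5 with 5 mM DTT: enzyme at 1.5 nM final, 15 min compound preincubation at room temperature, then 2 uM Z-FR-AMC substrate. Activity taken as 60 s fluorescence increase at 360/450 nm.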
The depositor's hits bear a star; ? = inconclusive. Only some compounds are listed: those with a hit (about 2.5% of all), similar ones and a draw of the others. Calls come from the whole dose curve; as a rule, active = well fitted curve in the direction sought with a large enough effect; inconclusive = small, poorly fitted or top-dose-only effect, or another doubt; inactive = no such curve, though single readings can be large; an effect the other way counts as inactive or inconclusive. Potency is the fitted concentration of half-maximal effect.

SMILES	Cruzain noTriton	Cruzain inh Det
CCCCCCNC(=O)C(C#N)c1nc2ccccc2nc1N1CCCC1 (stereo not given)	-15.6%	-9.1%
COc1ccccc1N1CCN(C(=O)Cn2cnc3sc(C)c(S(=O)(=O)N4CCC(C)CC4)c3c2=O)CC1	6.8%	-0.8%
CCCN1C(=O)c2[nH]nc(-c3cccc(OC)c3)c2C1c1ccccn1 (stereo not given)	0.5%	0.0%
CCN(CC)c1ccc(C=C(c2nnnn2-c2ccc(C)cc2)c2nnnn2-c2ccc(C)cc2)cc1	31.6µM*	-4.9%
Cc1ccc(S(=O)(=O)N(CC(=O)Nc2ccc(Cl)c([N+](=O)[O-])c2)C2CCCCC2)cc1	12.6µM*	-6.0%
CC1Cc2nc(SCC(=O)Nc3ccc4c(c3)OCO4)n(Cc3ccccc3)c(=O)c2S1 (stereo not given)	31.6µM*	-2.1%
CC(=O)C1=C(C)NC(SCC(=O)c2ccc(Cl)cc2)=C(C#N)C1c1ccco1 (stereo not given)	-29.8%	-8.8%
N#Cc1c(N)n(CCNC(=O)c2ccc(Cl)cc2)c2nc3ccccc3nc12	9.0%	-4.1%
COc1ccc2[nH]cc(CCN=C(NC(=O)c3cccc(Cl)c3)Nc3nc(C)cc(C)n3)c2c1	-28.7%	-1.3%
COc1ccc(/C=C2\CCCC3C2=NC(=S)NC3c2ccc(OC)cc2)cc1 (stereo not given)	25.1µM*	-5.0%
NC(=O)c1ccc[n+]([C@@H]2OC(COP(=O)([O-])OP(=O)(O)OCC3OC(n4cnc5c(N)ncnc54)C(OP(=O)(O)O)C3O)C(O)C2O)c1 (stereo not given in full)	-12.6%	5.0%
N#C/C(=C\c1cc(Br)c(O)c(Br)c1)c1nc2ccccc2c(=O)[nH]1	2.7%	-2.5%
CN(C)c1ncc2nc(-c3cccs3)c(=O)n(CCC#N)c2n1	-1.0%	1.9%
COc1ccc(F)cc1S(=O)(=O)NCCc1sc2nc(-c3ccc(F)cc3)nn2c1C	?	-10.2%
O=C(Nc1nc(=O)c2ccccc2s1)c1ccc(F)cc1	?	0.6%
CCc1ccccc1NC(=O)CCCN1C(=O)COc2ccc(C)cc21	-5.1%	-3.7%
CC(C)CN(Cc1c(O)ccc2c3c(c(=O)oc12)CCC3)CC(C)C	-99.4%	28.2µM*
S=C(NCc1ccncc1)Nc1cccc(Cl)c1	13.2%	-1.0%
O=C1OC(/C=C/c2ccc(Cl)cc2Cl)=NC/1=C\c1cccs1	25.1µM*	?
C[C@H]1C(c2cccc(Cl)c2)=NN(c2ccccc2)[C@@H]1CO	?	0.4%
O=C1CCCC2=C1C(c1cn(-c3ccccc3)nc1-c1cccs1)c1c([nH]c(=O)[nH]c1=O)N2 (stereo not given)	12.6µM*	14.1µM*
O=CN1CCc2c([nH]c3ccccc23)C1c1cccc2cccnc12 (stereo not given)	-11.7%	-2.3%
Nc1c(C(=O)Nc2cccc(C(F)(F)F)c2)c2ccccn2c1C(=O)c1ccccc1	0.5%	-1.5%
C=CC1=C(C(=O)O)N2C(=O)[C@@H](NC(=O)C(N=O)c3csc(N)n3)[C@H]2SC1 (stereo not given in full)	-5.7%	-1.2%
COc1ccc(C2=CC(c3ccccc3Cl)n3nc(-c4ccc(C)cc4)nc3N2)cc1 (stereo not given)	3.16µM*	-4.9%
SMILES	Cruzain noTriton	Cruzain inh Det
CC(=O)c1ccc(NC(=O)c2ccc3nc(-c4ccco4)c(-c4ccco4)nc3c2)cc1	?	14.1µM*
Cc1[nH]c2c(ccc3ccccc32)c1C1C(CCN)C1(C)C (stereo not given)	10µM*	-2.2%
COC(=O)c1ccc(CSc2nnc(NC(=O)c3cc4c(s3)CCCC4)s2)cc1	6.31µM*	-6.9%
O=C(CC1S/C(=N/N=C/c2c[nH]c3ccc(OCc4ccccc4)cc23)NC1=O)Nc1ccccc1 (stereo not given)	6.31µM*	-3.5%
Cc1nn(C)c2c1c(-c1ccccc1)cc(=O)n2Cc1ccccc1Cl	-13.7%	-3.0%
O=C(C1COc2ccccc2O1)N1CCn2c(nc3ccccc32)C1 (stereo not given)	12.6µM*	-29.6%
N#Cc1c(N)nc(SCC(=O)NC2CCCCC2)c(C#N)c1-c1ccc(Cl)cc1	15.8µM*	-2.7%
CCCOc1ccc(C(=O)Nc2ccc(N3CCN(C(C)=O)CC3)cc2)cc1	?	-3.5%
O=C(Nc1c(C(=O)Nc2ccc(F)cc2)oc2ccccc12)c1cc2ccccc2o1	12.6µM*	-2.1%
COc1nc(Oc2ccc(C(=O)O)cc2)nc(Oc2ccc(C(=O)O)cc2)n1	-6.9%	5.1%
Cc1cccc(OCC(=O)Nc2ccc3oc(-c4ccccc4F)nc3c2)c1	1.2%	-5.3%
Cc1cccc(CCNC(=O)C2CCCN(S(=O)(=O)c3ccc4c(c3)oc(=O)n4C)C2)c1 (stereo not given)	7.1%	-2.9%
COc1ccc(C(=O)Nc2ccc3oc(-c4cc(Cl)ccc4Cl)nc3c2)cc1Br	5.9%	-0.3%
CCN(CC)c1ccc(N2C(=O)/C(=C\c3cccs3)SC2=S)cc1	25.1µM*	-3.3%
O=C(N/N=C/c1c[nH]c2ccccc12)c1cc(-c2ccccc2)n[nH]1	2.9%	-13.0%
Cc1ccc(CNC(=O)c2ccc(Nc3nc4ccccc4n4nnnc34)cc2)cc1	-12.3%	-0.9%
COc1cc(-c2nnc(SCCOc3ccc(Cl)cc3)o2)cc(OC)c1OC	?	-4.5%
Cc1ccc(N2C(=O)CC(Sc3nc(-c4ccccc4)c4cc(Cl)ccc4n3)C2=O)c(C)c1 (stereo not given)	15.8µM*	-8.1%
O=C(CSc1nc(=O)n(CCN2CCOCC2)c2c1CCC2)Nc1ccc(F)cc1F	4.1%	2.0%
O=C1CC(SCc2nc3ccccc3[nH]2)C(=O)N1c1ccc(F)c(Cl)c1 (stereo not given)	15.8µM*	-18.6%
O=C(c1ccc(Cn2c(=O)[nH]c3ccccc3c2=O)cc1)N1CCN(c2ccc(F)cc2)CC1	19.8%	-6.0%
COc1ccc(NC(=O)CCC(=O)c2ccc(-c3ccccc3)cc2)cc1	25.1µM*	-1.9%
O=C1/C(=C/c2cccnc2)SC(=S)N1c1ccccc1	9.9%	-6.9%
CCOC(=O)c1c(NC(=O)Cn2nc([N+](=O)[O-])c(Br)c2C)sc2c1CCC(C)C2 (stereo not given)	12.6µM*	-4.0%
CCc1cc2cc3c(cc2nc1SCC(=O)Nc1nccs1)OCO3	20µM*	1.2%
SMILES	Cruzain noTriton	Cruzain inh Det
CC(Sc1nnc(Nc2ccccc2)s1)C(=O)NC1CCCc2ccccc21 (stereo not given)	-12.5%	-10.3%
Cc1coc2c(C)c3oc(=O)c(CC(=O)N4CCCCC4)c(C)c3cc12	-9.7%	-0.9%
Cc1ccc(Cl)cc1NC(=O)CN1C=NS(=O)(=O)c2ccccc21	2.4%	0.3%
Cc1cc(NC(=O)CSc2nc3ccccc3c(=O)n2C2CCCC2)no1	-0.2%	-1.7%
CCOC(=O)N/N=C/c1c(C)nn(-c2ccccc2Cl)c1Cl	-1.7%	-3.6%
CCN(CC)CCNC(=O)c1c2c(nc3ccccc13)C(=O)N(C1CCCCC1)C2	-7.7%	-3.2%
COc1cc(Cl)c(C)cc1NC(=O)c1ccc(CN2C(=O)CCn3nc(C)cc32)cc1	?	-5.8%
Cc1ccc(NC(=O)Cn2c(=O)n(Cc3nc(C)no3)c(=O)c3ccccc32)c(Cl)c1	-3.3%	-1.9%
O=C(Cc1ccc(-c2ccccc2)cc1)NCCS(=O)(=O)N1CCN(c2ccccc2F)CC1	12.6µM*	0.6%
Cc1ccc(C)c(N2CCN(C(=O)NCc3noc4ccccc34)CC2)c1	4.5%	-9.1%
O=C(O)CCNCC(=O)O	3.2%	0.1%
CC(C)OC(=O)c1cc2ccccc2[nH]1	-10.2%	-4.7%
CCc1ccc(C(=O)COC(=O)C(NC(=O)C2CCC(C)CC2)C(C)C)cc1 (stereo not given)	-4.9%	-15.4%
CN(C)c1ccc(NC(=O)/C=C/c2ccccc2Cl)cc1	-15.3%	-3.7%
